Source: PubChem
HP1b chromo inh – HTS for Inhibitors of HP1-beta Chromodomain Interactions with Methylated Histone Tails; Chromobox protein homolog 1 (Homo sapiens), P83916; AlphaScreen HP1-beta / biotin-H3K9me3 peptide binding; Potency, µM (doses to about 114 µM), most hits filed as inhibitors; 0.56% of 390,000 active; further: nearly all actives have a fitted effect of over 70% in size
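HP1-beta protein (50 nM final) preincubated 30 min at room temperature with biotinylated H3(1-18)K9me3 peptide (50 nM) in PBS pH 7.4, 0.01% Tween-20, then compound added for 30 min. AlphaScreen streptavidin donor/nickel chelate acceptor beads (10 ug/mL final), 30 min dark, luminescence read.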
JMJD2A Tudor inh – qHTS Assay for Inhibitors of JMJD2A-Tudor Domain. Potency, µM (doses to about 114 µM), hits mostly inhibitors. AID 504339, 2011. AlphaScreen JMJD2A-Tudor / H3K4me3 peptide binding. Lysine-specific demethylase 4A (Homo sapiens), O75164. 4.4% of 390,000 active; further: nearly all actives have a fitted effect of over 50% in size
L3MBTL1 block – qHTS Assay for the Inhibitors of L3MBTL1 | AlphaScreen L3MBTL1–H3K9me1 peptide binding | Potency, µM (doses to about 57.1 µM), most hits filed as inhibitors | 0.66% of 230,000 active | AID 485360, 2010; further: nearly all actives have a fitted effect of over 60% in size
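L3MBTL1 (50 nM) pre-complexed 30 min with biotinylated H3(1-15)K9me1 peptide (75 nM), then compounds added for 30 min at room temperature; AlphaScreen streptavidin donor/nickel chelate acceptor beads (10 ug/mL final) read after 30 min dark incubation.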
PI5P4Ka inh – qHTS for Inhibitors of phosphatidylinositol 5-phosphate 4-kinase (PI5P4K); max response, %; Phosphatidylinositol 5-phosphate 4-kinase type-2 alpha (Homo sapiens), P48426; 1.2% of 330,000 active; PI5P4Kalpha enzyme, ADP-Glo luminescence, 60 min; hits give low values; active means max response of -50% or lower; inconclusive means between -30% and -50%; inactive means -30% or higher; further: value at the top dose of about 77 µM
Target sequence (P48426 whole entry, looked up): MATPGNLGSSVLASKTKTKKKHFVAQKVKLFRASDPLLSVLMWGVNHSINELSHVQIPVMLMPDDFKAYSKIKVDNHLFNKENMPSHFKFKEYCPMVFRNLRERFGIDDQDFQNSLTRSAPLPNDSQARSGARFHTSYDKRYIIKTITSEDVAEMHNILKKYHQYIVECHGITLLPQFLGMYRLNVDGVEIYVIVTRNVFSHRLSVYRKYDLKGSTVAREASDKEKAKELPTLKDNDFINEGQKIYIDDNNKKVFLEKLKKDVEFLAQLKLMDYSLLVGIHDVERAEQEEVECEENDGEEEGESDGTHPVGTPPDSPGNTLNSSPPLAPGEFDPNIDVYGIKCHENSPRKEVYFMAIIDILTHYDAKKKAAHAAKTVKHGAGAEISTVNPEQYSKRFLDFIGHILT
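ADP-Glo luminescence end-point read after a 60 min room-temperature kinase reaction of PI5P4Kalpha plus substrate, initiated with ATP at 5 microM final. Buffer: 0.038 M HEPES pH 7.4, EGTA, 0.1% CHAPS, 5% DMSO.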
BAZ2B inh – qHTS Assay for Inhibitors of BAZ2B | AlphaScreen BAZ2B-H3K14Ac peptide displacement | Bromodomain adjacent to zinc finger domain protein 2B (Homo sapiens), Q9UIF8 | Potency, µM (doses to about 114 µM), usual class: inhibitors | 4.4% of 360,000 active | AID 504333, 2011; further: nearly all actives have a fitted effect of over 60% in size
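Multi-concentration screen (max 110 uM) measuring displacement of acetylated histone H3 peptide from BAZ2B by AlphaScreen, using 50 nM protein, 50 nM peptide and 10 ug/mL streptavidin donor plus Ni-chelate acceptor beads.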
JMJD2E inh – qHTS Assay for Inhibitors of Human Jumonji Domain Containing 2E (JMJD2E). Potency, µM (titrated, usually from 57.1 µM), hits mostly inhibitors. AID 2147, 2009. 1.6% of 230,000 active. JMJD2E catalytic domain, FDH-coupled NADH fluorescence (FDH is formaldehyde dehydrogenase); active means well fitted inhibition curve with a large enough effect, not every such curve was filed as active; inconclusive means small, poorly fitted or top-dose-only effect, or another doubt; inactive means no such curve, though single readings can be large or run the other way; further: nearly all actives have a fitted effect of over 50% in size
Target sequence (B2RXH2 1-337 limits assumed): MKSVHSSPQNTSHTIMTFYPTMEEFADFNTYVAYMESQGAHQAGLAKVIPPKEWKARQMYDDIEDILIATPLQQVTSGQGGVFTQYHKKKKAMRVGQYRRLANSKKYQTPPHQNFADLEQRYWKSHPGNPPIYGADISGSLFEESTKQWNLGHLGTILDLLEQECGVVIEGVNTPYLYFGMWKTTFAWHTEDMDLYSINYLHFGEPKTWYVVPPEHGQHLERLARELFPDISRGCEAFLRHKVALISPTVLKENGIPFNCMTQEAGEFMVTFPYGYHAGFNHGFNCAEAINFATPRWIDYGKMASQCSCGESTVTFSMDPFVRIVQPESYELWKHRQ
Hits are given with their value; [ ] = remark or other dose. In the library only some 5.7% were active in any assay of this set; here they are far more common. Unless noted, the call rests on the fitted dose curve; in most records, active means well fitted inhibition curve with a large enough effect; inconclusive means small, poorly fitted or top-dose-only effect; inactive means no such curve, though single readings can be large or run the other way.

Results for COc1ccc(Nc2ccc(S(=O)(=O)N3CCCCC3)cc2[N+](=O)[O-])cc1Cl ?
HP1b chromo inh: inconclusive; JMJD2A Tudor inh: 5.62µM; L3MBTL1 block: inconclusive; PI5P4Ka inh: inactive; BAZ2B inh: 8.91µM; JMJD2E inh: inactive

What do the screens show for `CC(=O)Nc1ccc(S(=O)(=O)N2CCCN(S(=O)(=O)c3ccc4c(c3)OCCO4)CC2)cc1`?
JMJD2A Tudor inh: inactive

What do the screens show for `Cc1[nH]c(-c2ccco2)nc1C(=O)O`?
HP1b chromo inh: inactive; JMJD2A Tudor inh: 10µM; L3MBTL1 block: inactive; BAZ2B inh: inconclusive; JMJD2E inh: inactive

What do the screens show for `CCS(=O)(=O)N1CCN(Cc2c[nH]c3ccccc23)CC1`?
HP1b chromo inh: inconclusive; JMJD2A Tudor inh: 1.1µM; L3MBTL1 block: inactive; PI5P4Ka inh: inactive; BAZ2B inh: 56µM; JMJD2E inh: inconclusive

Results for O=C(c1nc(-c2ccc(Cl)cc2)n2c1CCCCC2)N1CCN(c2ccc(F)cc2)CC1 ?
HP1b chromo inh: inconclusive; JMJD2A Tudor inh: 39.8µM; BAZ2B inh: 39.8µM

How did CCOc1ccccc1N1CCN(C2=C(NS(=O)(=O)c3cccs3)C(=O)c3ccccc3C2=O)CC1 do in these assays?
HP1b chromo inh: inconclusive; JMJD2A Tudor inh: 8.91µM; PI5P4Ka inh: inactive; BAZ2B inh: 8.91µM; JMJD2E inh: inactive

Results for O=C(c1c(F)c(F)c(F)c(F)c1F)N1CCc2ccccc21 ?
HP1b chromo inh: inactive; JMJD2A Tudor inh: 56.2µM; PI5P4Ka inh: inactive

What do the screens show for `Cc1cccnc1Nc1nc(-c2ccc(O)c(O)c2)cs1`?
HP1b chromo inh: inconclusive; JMJD2A Tudor inh: 45µM; PI5P4Ka inh: inactive; BAZ2B inh: 40µM; JMJD2E inh: inconclusive

Results for COc1cccc(NC(=O)CN(C)C(=O)c2ccc3[nH]c4c(c3c2)CC(C)CC4)c1 (configuration not stated) ?
HP1b chromo inh: inactive; JMJD2A Tudor inh: inconclusive; L3MBTL1 block: inactive; PI5P4Ka inh: inactive; BAZ2B inh: 40µM

Results for CCOC(=O)C1CCCN(C2=NC(=O)/C(=C/c3ccc(OC)cc3)S2)C1 (configuration not stated) ?
HP1b chromo inh: inactive; JMJD2A Tudor inh: inactive; PI5P4Ka inh: inactive; BAZ2B inh: inactive

Results for Cc1c(Cl)cccc1NC(=O)Cn1nc(C)c2sc3ccccc3c2c1=O ?
HP1b chromo inh: inactive; JMJD2A Tudor inh: inactive; BAZ2B inh: inactive

How did O=C(O)COc1ccc(-c2nc(-c3ccccc3)c(-c3ccccc3)[nH]2)cc1 do in these assays?
HP1b chromo inh: inactive; JMJD2A Tudor inh: inactive; PI5P4Ka inh: inactive; BAZ2B inh: inactive

What do the screens show for `CCOc1ccc2nc(N3CCCCCC3)sc2c1`?
HP1b chromo inh: inactive; JMJD2A Tudor inh: inactive; L3MBTL1 block: inactive; BAZ2B inh: inactive; JMJD2E inh: inactive

Results for CCCc1cnc(Nc2nc(C(N)Cc3ccc(OC)cc3)cs2)nc1 (configuration not stated) ?
PI5P4Ka inh: inactive

How did Cc1cccc(Cn2c(C)c(C)c3cc(C(=O)NCCN4CCOCC4)ccc32)c1 do in these assays?
HP1b chromo inh: inactive; JMJD2A Tudor inh: 50µM; PI5P4Ka inh: inactive; BAZ2B inh: 56µM

What do the screens show for `CC1(C)CC(=O)C2=C(C1)N1C(=C(C#N)C2c2ccc(Cl)cc2)N=C(N)c2ccccc21` (configuration not stated)?
HP1b chromo inh: inactive; JMJD2A Tudor inh: inconclusive; L3MBTL1 block: inactive; PI5P4Ka inh: inactive; BAZ2B inh: 50µM; JMJD2E inh: inactive

How did O=C(NC1CCCCCC1)C1CCN(C(=O)N2CCOc3ccc(Cl)cc32)CC1 do in these assays?
HP1b chromo inh: inactive; JMJD2A Tudor inh: inconclusive; BAZ2B inh: inconclusive

How did CCc1cc(C(=O)N/N=C/c2ccc(O)cc2O)c2ccccc2n1 do in these assays?
HP1b chromo inh: inactive; JMJD2A Tudor inh: 79µM; PI5P4Ka inh: inactive; BAZ2B inh: 45µM

Results for Nc1nnnn1/N=C/c1ccccc1 ?
HP1b chromo inh: inactive; JMJD2A Tudor inh: inconclusive; PI5P4Ka inh: inactive; BAZ2B inh: inactive

Results for COc1ccc(Nc2ncc3c(n2)CCN(Cc2ccccc2C)C3)c(OC)c1 ?
HP1b chromo inh: inactive; JMJD2A Tudor inh: inactive; BAZ2B inh: inconclusive

What do the screens show for `CC(=O)Nc1ccc2nc(-c3ccccn3)[nH]c2c1`?
HP1b chromo inh: inactive; JMJD2A Tudor inh: 56µM; L3MBTL1 block: inactive; PI5P4Ka inh: inactive; BAZ2B inh: inconclusive; JMJD2E inh: inconclusive

How did CC1CC(C)CN(C(=O)C(C)N(C)CC(=O)Nc2ccc(F)cc2)C1 (configuration not stated) do in these assays?
HP1b chromo inh: inactive; JMJD2A Tudor inh: inactive; L3MBTL1 block: inactive; PI5P4Ka inh: inactive; BAZ2B inh: inactive

Results for COc1ccccc1NCC(=O)N/N=C(\C)c1cccs1 ?
HP1b chromo inh: inconclusive; JMJD2A Tudor inh: 35.5µM; PI5P4Ka inh: inactive; BAZ2B inh: inconclusive; JMJD2E inh: inactive

Results for CN1C(=O)c2ccccc2C(C(=O)O)C1c1cn(C)c2ccccc12 (configuration not stated) ?
HP1b chromo inh: inconclusive; JMJD2A Tudor inh: 44.7µM; L3MBTL1 block: inactive; PI5P4Ka inh: inactive; BAZ2B inh: inactive; JMJD2E inh: inactive

What do the screens show for `C/C(=N\Nc1ccc(Cl)c(C(=O)O)c1)c1cccc2ccccc12`?
HP1b chromo inh: 79.4µM; JMJD2A Tudor inh: 56.2µM; PI5P4Ka inh: inactive; BAZ2B inh: inconclusive

What do the screens show for `COC(=O)c1[nH]c(C)c(/C(O)=C2\C(=O)C(=O)N(CCN3CCOCC3)C2c2ccccc2OC)c1C` (configuration not stated)?
HP1b chromo inh: inactive; JMJD2A Tudor inh: 50µM; L3MBTL1 block: inactive; PI5P4Ka inh: inactive; BAZ2B inh: inactive; JMJD2E inh: inactive

What do the screens show for `S=c1[nH]nc(C2CCCCC2)n1/N=C/c1ccco1`?
HP1b chromo inh: inactive; JMJD2A Tudor inh: 13µM; L3MBTL1 block: inactive; PI5P4Ka inh: inactive; BAZ2B inh: inactive; JMJD2E inh: inactive

How did Cc1occc1C(=O)N/N=C/c1ccc2c(c1)OCO2 do in these assays?
HP1b chromo inh: inactive; JMJD2A Tudor inh: inactive; PI5P4Ka inh: -54.3; BAZ2B inh: inactive; JMJD2E inh: inactive

Results for COc1ccc(NC(=O)c2c(NCc3cccs3)sc3c2CCCCC3)c(OC)c1 ?
HP1b chromo inh: inconclusive; JMJD2A Tudor inh: 45µM; BAZ2B inh: inconclusive
